# From PubChem BioAssay
# MIN6 prolif-1: MIN6 beta-cell proliferation induction. MIN6 cells proliferation, ATPlite luminescence, 48 h; cells starved in 0.2% serum; 100% = growth in 10% serum. proliferation, % at 10 µM. actives 0.29% (n = 330,000);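 active = compounds whose signal lies at least 3.5 SD above the mean of all wells on their plate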;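 also: 0% = DMSO-treated cells in low-serum medium and 100% = 10% serum control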
# iPSC survival up: hiPSC single-cell survival enhancement | ATPlite luminescence; 100% = ROCK inhibitor wells, 0% = DMSO | survival enhancement, % at 20 µM | actives 0.044% (n = 360,000); in the data active = survival enhancement above about 18%;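 also: cells exposed to compounds for 16 hours before the ATP read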
# TAG inh: reduces triacylglycerol accumulation in H9c2 cells. Nile Red lipid (TAG) fluorescence; cells loaded with 200 µM oleic acid. actives 0.66% (n = 230,000). inhibition, % at 12.5 µM. AID 651582;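 active = pattern-corrected inhibition of lipid staining of at least 50% with the nuclear-stain viability signal not falling by more than 50%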;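 also: 0% = DMSO wells and 100% = triacsin C control wells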
# MIN6 prolif-2: MIN6 beta-cell replication induction, confirmed; shares compounds with MIN6 prolif-1; MIN6 beta-cell proliferation, ATPlite luminescence, 48 h; cells kept in 0.2% serum; scaled between 0.2% and 10% serum; proliferation increase, % at 50 µM; 920 tested, under 10 active; AID 463095;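 active = proliferation increase above 40% at any of the four tested concentrations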
# Numbers without * were called inactive; / = no result given. In the library only some 0.71% were active in any assay of this set; here they are far more common.
SMILES,MIN6 prolif-1,iPSC survival up,TAG inh,MIN6 prolif-2
NC(COCc1ccccc1)c1csc(Nc2nncc3ccccc23)n1 (stereo unspecified),/,2.3,-6.1,/
Cc1ccsc1C(C(=O)NC(C)(C)C)N(Cc1ccco1)C(=O)c1csnn1 (stereo unspecified),10.2*,-0.8,/,-0.4
CCCCN(C)C(=O)c1ccc(Nc2nc(C(N)CCc3ccccc3)cs2)nc1 (stereo unspecified),/,-1.9,10.7,/
Cn1c(=O)c2c(ncn2CC(=O)NC2CCCCC2)n(C)c1=O,11.3*,-0.4,-15.4,-3.3
COCCCNc1nc(N)c([N+](=O)[O-])c(Nc2ccccc2OC)n1,7.2*,-0.4,-40.6,3.3
CC(NC(=O)C1CCN(Cc2ccc(Oc3ccccc3)cc2)CC1)c1cccc2ccccc12 (stereo unspecified),/,-2.4,10.4,/
C[C@@H]1CN([C@H](C)CO)C(=O)CCCn2cc(nn2)CO[C@H]1CN(C)C(=O)c1ccccc1,/,0.3,/,/
COc1ccc(/C(C)=N/NC(=O)CNC(=O)c2cccnc2)cc1,-4.4,-0.4,/,/
CC(=O)Nc1ccc(-c2ccnc3c2CC(C(=O)NCC2CCOCC2)O3)cc1 (stereo unspecified),/,-2.2,39.7,/
N#CCC(=O)Nc1ccc(C(=O)Nc2cccc(S(=O)(=O)N3CCCC3)c2)cc1,/,-2.3,-9.3,/
Cc1cc(CNC[C@H]2O[C@@H](n3ccc(=O)[nH]c3=O)[C@H](O)[C@@H]2O)no1,/,2.1,/,/
CCc1ccc(S(=O)(=O)Nc2ccc(Cl)cn2)cc1,4.9*,-0.6,-2.8,3.8
CCN(CC)CCP(=O)(c1ccccc1)c1ccccc1,4.6*,1.0,/,-3.2
S=C1NCCc2ccccc2C1c1ccccc1Cl (stereo unspecified),5.3*,-3.1,-16.2,-6.4
O=S1(=O)CC(O)C(O)CS1 (stereo unspecified),/,0.0,/,/
O=C(CCNS(=O)(=O)c1ccc(Cl)cc1)N1CCC2(O)CCCCC2C1 (stereo unspecified),5.6*,-0.7,-10.8,-0.9
NC(Cc1ccc(C(F)(F)F)cc1)c1csc(Nc2ccc(C(=O)NCc3ccco3)cn2)n1 (stereo unspecified),/,-1.5,36.5,/
NC(Cc1ccc(C(F)(F)F)cc1)c1csc(NC(=O)Nc2ccccc2)n1 (stereo unspecified),/,-2.3,28.1,/
CC[C@@H](NC(=O)[C@H](Cc1ccccc1)NC(=O)CC[C@H]1O[C@@H](n2ccc(=O)[nH]c2=O)[C@H](O)[C@@H]1O)c1ccccc1,/,-3.1,/,/
Cc1noc(C)c1NC(=O)N(C)C[C@H]1OCc2cnnn2CCCC(=O)N([C@H](C)CO)C[C@H]1C,/,1.6,/,/
CCOc1ccc(Cl)cc1-c1cc(C(=O)NCC2CCCCC2)[nH]n1,/,-2.0,-9.6,/
COc1ccc(NC(=O)C(CC(C)C)NC(=O)C2CCCCC2)c(OC)c1 (stereo unspecified),-1.3,0.0,16.5,/
O=C(CCNS(=O)(=O)c1ccc(Cl)cc1)N1CCCC1,-2.7,0.2,/,/
CCOC(=O)N1CCN(C(=O)c2[nH]c(C(F)(F)F)nc2-c2ccccc2)CC1,/,-1.3,/,/
CCc1nc2ccc(C(=O)NCCCn3ccnc3)cn2c1N(CC)C(=O)NCCc1ccccc1,/,-1.7,7.2,/
SMILES,MIN6 prolif-1,iPSC survival up,TAG inh,MIN6 prolif-2
CC(C)(CN1CCc2ccccc2C1)NS(=O)(=O)c1ccccc1,7.7*,0.2,-7.0,-5.5
O=c1[nH][nH]c2c1C(c1ccc(Cl)c(Cl)c1)OC(CCc1ccccc1)C2 (stereo unspecified),/,-0.7,/,/
C=CCOc1ccc(-c2nc3c(c(=O)[nH]c(=O)n3CCC)n2CCCC)cc1,0.0*,0.5,/,2.8
CCCCCCN(C(=O)CCCN1C(=O)NC(c2ccc(-c3ccccc3)cc2)C(C(=O)OCc2ccccc2)=C1C)C(C)C(=O)NCCCC (stereo unspecified),/,0.3,38.0,/
CCOC(=O)C1(C)CCCN(C(=O)c2cccnc2)C1 (stereo unspecified),/,-2.5,10.3,/
CC1CN(Cc2ccccc2)c2ccccc2NC1=S (stereo unspecified),0.0*,2.6,/,-6.3
CCOc1ccc(-c2ccc(C3=CC(=O)C[C@H](c4ccc(F)cc4)C3)cc2)cc1,/,-1.1,/,/
O=C(c1cccc2ccccc12)n1nnc2ccccc21,10.2*,/,/,-6.2
CCCCOCCCn1c(-c2ccco2)nc2nc3ccccc3nc21,7.8*,5.1,/,-6.4
O=C(N/N=C/c1ccccc1)c1n[nH]c2c1CCCC2,-1.1,-2.4,2.7,/
C#CCOC(=O)c1ccccc1C(=O)n1nnc2ccccc21,-1.4,0.0,/,/
Cc1ccccc1NC(=O)CN1C(=O)NC(C)(c2ccc3c(c2)OCO3)C1=O (stereo unspecified),1.0,-1.0,/,/
Cc1ccc(NC(=O)CN(C)C(=O)CNC(=O)c2cccs2)cc1,11.8*,1.6,0.7,-3.1
Cc1cc(Cl)ccc1NC(=O)/N=C1/NC(=O)CS1,/,0.1,/,/
Nc1ccc[n+](Cc2ccccn2)c1,4.9*,3.4,9.3,1.1
CC(=O)Nc1nc2nc(-c3ccccc3)cc(-c3ccccc3)n2n1,-1.1,-1.1,20.4,/
CC(C)c1cccc(-c2csc(C(C)(O)c3cccc(F)c3)n2)c1 (stereo unspecified),/,0.8,-17.7,/
COc1ccc(C2c3sc(=O)[nH]c3SCC2C(N)=O)cc1 (stereo unspecified),0.1,0.0,-5.0,/
Cc1ccc(N(CC(=O)NC2CCCC2)C(=O)CCC(=O)Nc2nccs2)c(C)c1,21.2*,-0.5,/,-0.7
Cc1cc(C)nc(NC(=NCCc2c[nH]c3ccccc23)NC(=O)c2ccco2)n1,12.0*,0.7,-2.6,-5.0
Cc1cccc(S(=O)(=O)NC(=O)C2(C)CCN2C(=O)Cc2ccc(-c3ccccc3)cc2)c1 (stereo unspecified),/,2.1,-4.7,/
OCCNc1ncnc2c1ncn2[C@H]1CN(Cc2ccco2)C[C@@H](CO)O1,/,-1.4,2.8,/
Cc1ccc(NC(=O)c2ccc(C)c(S(=O)(=O)N3CCOCC3)c2)nc1,12.9*,1.3,-14.5,-3.4
O=C(O)c1ccccc1CC(CCc1ccccc1)C(=O)O (stereo unspecified),/,-1.4,1.6,/
COc1ccc(-c2csc3ncnc(N4CCN(C(=O)c5ccco5)CC4)c23)cc1,10.8*,-0.4,-1.4,-5.3
CC(=O)Nc1ccc(NC(=O)C(C)OC(=O)c2cccc(S(=O)(=O)N3CCCCCC3)c2)cc1 (stereo unspecified),12.4*,0.3,13.5,0.1
C/C(=N\NC(=O)C1CC1)c1ccccc1O,11.3*,-0.2,16.2,-2.5
COC(=O)C1=C(C(=O)OC)[C@]2([C@H]3CC=CCN[C@@H](Cc4ccccc4)C(=O)N3Cc3ccccc3)C=C[C@H]1O2,/,-1.2,23.8,/
O=C1C(Br)=C(c2ccccc2)C(c2ccccc2)=C1c1ccccc1,/,-2.9,110.3,/
CCc1nc(SCC(=O)Nc2nc3c(s2)CCCC3)c2ccccc2n1,2.1,3.9,21.9,/
